In ChEMBL document CHEMBL1961873, “Compounds: GSK PKIS; Assays: Nanosyn kinase panel” (2012):

Assays:
[1] = molecular target: Calcium/calmodulin-dependent protein kinase type II subunit alpha (Homo sapiens) (UniProt Q9UQM7); conditions: at 1 µM;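 further: reported value is a mean percent inhibition of CAMK2A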
[2] = molecular target: Calcium/calmodulin-dependent protein kinase type II subunit delta (Homo sapiens) (UniProt Q13557); conditions: at 0.1 µM
[3] = molecular target: Calcium/calmodulin-dependent protein kinase type II subunit delta (Homo sapiens) (UniProt Q13557); conditions: at 1 µM
[4] = molecular target: T1, Calcium/calmodulin-dependent protein kinase type IV (Homo sapiens) (UniProt Q16566); conditions: at 0.1 µM
T1 sequence (whole entry): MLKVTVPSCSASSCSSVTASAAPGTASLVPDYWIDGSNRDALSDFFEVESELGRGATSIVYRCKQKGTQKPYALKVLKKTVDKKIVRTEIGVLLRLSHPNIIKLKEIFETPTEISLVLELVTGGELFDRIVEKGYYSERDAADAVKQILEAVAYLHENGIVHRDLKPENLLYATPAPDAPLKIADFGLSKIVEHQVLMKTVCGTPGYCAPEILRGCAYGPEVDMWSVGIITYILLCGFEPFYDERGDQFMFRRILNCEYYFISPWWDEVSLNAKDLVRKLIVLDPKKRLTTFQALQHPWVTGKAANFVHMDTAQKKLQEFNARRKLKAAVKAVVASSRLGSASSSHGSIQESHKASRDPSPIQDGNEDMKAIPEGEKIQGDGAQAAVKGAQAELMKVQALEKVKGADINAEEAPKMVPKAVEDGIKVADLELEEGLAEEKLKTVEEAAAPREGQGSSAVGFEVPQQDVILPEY

[5] = molecular target: T1, Calcium/calmodulin-dependent protein kinase type IV (Homo sapiens); conditions: at 1 µM
[6] = molecular target: T2, Serine/threonine-protein kinase Chk1 (Homo sapiens) (UniProt O14757); conditions: at 0.1 µM
T2 sequence (whole entry): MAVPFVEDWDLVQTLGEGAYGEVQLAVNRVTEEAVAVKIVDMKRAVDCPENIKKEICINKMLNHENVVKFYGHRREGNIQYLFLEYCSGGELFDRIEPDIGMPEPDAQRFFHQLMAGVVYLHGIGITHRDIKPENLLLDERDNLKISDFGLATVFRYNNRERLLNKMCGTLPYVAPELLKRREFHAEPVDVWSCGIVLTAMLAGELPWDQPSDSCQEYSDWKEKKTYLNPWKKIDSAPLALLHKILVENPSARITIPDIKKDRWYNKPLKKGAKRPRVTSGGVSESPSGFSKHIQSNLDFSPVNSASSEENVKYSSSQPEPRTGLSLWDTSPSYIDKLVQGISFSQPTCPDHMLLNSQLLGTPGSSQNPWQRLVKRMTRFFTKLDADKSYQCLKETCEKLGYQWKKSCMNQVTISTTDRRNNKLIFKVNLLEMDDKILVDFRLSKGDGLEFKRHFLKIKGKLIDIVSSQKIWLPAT

[7] = molecular target: T2, Serine/threonine-protein kinase Chk1 (Homo sapiens); conditions: at 1 µM
[8] = molecular target: Serine/threonine-protein kinase Chk2 (Homo sapiens) (UniProt O96017); conditions: at 0.1 µM
[9] = molecular target: Serine/threonine-protein kinase Chk2 (Homo sapiens) (UniProt O96017); conditions: at 1 µM
[10] = molecular target: Death-associated protein kinase 1 (Homo sapiens) (UniProt P53355); conditions: at 0.1 µM
[11] = molecular target: Death-associated protein kinase 1 (Homo sapiens) (UniProt P53355); conditions: at 1 µM
[12] = molecular target: T3, Serine/threonine-protein kinase DCLK2 (Homo sapiens) (UniProt Q8N568); conditions: at 0.1 µM
T3 sequence (whole entry): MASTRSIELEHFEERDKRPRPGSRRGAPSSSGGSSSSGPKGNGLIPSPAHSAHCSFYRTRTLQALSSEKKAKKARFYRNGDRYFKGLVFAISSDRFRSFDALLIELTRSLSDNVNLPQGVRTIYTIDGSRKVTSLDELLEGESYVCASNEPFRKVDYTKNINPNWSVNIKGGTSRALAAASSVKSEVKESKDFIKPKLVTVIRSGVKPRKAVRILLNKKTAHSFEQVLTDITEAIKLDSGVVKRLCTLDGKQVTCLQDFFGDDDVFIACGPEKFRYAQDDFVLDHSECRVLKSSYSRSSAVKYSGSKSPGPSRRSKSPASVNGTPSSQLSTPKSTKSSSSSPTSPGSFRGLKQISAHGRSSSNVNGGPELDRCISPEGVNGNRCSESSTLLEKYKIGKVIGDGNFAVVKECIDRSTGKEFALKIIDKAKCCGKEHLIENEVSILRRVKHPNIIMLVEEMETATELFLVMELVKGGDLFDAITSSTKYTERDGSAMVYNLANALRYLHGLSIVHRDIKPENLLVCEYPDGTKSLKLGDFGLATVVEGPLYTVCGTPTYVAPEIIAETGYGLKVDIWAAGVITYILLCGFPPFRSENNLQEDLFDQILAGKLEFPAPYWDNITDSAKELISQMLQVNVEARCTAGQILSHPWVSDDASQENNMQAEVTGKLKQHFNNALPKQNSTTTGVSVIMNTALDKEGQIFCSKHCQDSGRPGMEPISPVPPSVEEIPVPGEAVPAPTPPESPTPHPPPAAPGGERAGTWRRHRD

[13] = molecular target: T3, Serine/threonine-protein kinase DCLK2 (Homo sapiens); conditions: at 1 µM
[14] = molecular target: MAP kinase-activated protein kinase 2 (Homo sapiens) (UniProt P49137); conditions: at 0.1 µM
[15] = molecular target: MAP kinase-activated protein kinase 2 (Homo sapiens) (UniProt P49137); conditions: at 1 µM
[16] = molecular target: MAP kinase-activated protein kinase 3 (Homo sapiens) (UniProt Q16644); conditions: at 0.1 µM
[17] = molecular target: MAP kinase-activated protein kinase 3 (Homo sapiens) (UniProt Q16644); conditions: at 1 µM
[18] = molecular target: Serine/threonine-protein kinase MARK1 (Homo sapiens) (UniProt Q9P0L2); conditions: at 0.1 µM
[19] = molecular target: Serine/threonine-protein kinase MARK1 (Homo sapiens) (UniProt Q9P0L2); conditions: at 1 µM
[20] = molecular target: MAP/microtubule affinity-regulating kinase 3 (Homo sapiens) (UniProt P27448); conditions: at 0.1 µM;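 further: mean percent inhibition of MARK3 kinase activity, measured within the GSK PKIS screening panel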
Chain of MAP/microtubule affinity-regulating kinase 3 (Homo sapiens) (P27448 whole entry, looked up): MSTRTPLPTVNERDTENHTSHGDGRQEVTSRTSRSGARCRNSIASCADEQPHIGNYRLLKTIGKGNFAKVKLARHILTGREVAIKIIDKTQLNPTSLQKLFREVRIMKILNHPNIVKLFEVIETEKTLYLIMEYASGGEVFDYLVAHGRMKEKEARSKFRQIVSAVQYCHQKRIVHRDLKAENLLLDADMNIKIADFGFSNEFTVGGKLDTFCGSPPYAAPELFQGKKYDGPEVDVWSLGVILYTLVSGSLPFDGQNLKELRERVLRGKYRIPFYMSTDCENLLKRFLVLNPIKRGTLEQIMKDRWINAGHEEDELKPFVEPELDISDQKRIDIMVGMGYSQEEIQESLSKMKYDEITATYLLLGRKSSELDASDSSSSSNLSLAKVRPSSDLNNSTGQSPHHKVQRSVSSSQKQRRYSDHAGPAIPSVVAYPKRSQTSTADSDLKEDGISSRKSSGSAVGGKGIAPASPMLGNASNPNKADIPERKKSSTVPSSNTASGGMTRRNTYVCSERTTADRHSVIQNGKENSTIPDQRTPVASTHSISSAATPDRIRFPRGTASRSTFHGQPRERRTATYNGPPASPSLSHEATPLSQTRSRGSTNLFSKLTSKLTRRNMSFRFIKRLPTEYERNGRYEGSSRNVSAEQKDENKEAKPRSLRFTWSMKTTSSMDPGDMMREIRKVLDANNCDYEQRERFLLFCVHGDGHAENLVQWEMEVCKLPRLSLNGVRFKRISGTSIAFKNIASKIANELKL

Chain of Serine/threonine-protein kinase Chk2 (Homo sapiens) (O96017 whole entry): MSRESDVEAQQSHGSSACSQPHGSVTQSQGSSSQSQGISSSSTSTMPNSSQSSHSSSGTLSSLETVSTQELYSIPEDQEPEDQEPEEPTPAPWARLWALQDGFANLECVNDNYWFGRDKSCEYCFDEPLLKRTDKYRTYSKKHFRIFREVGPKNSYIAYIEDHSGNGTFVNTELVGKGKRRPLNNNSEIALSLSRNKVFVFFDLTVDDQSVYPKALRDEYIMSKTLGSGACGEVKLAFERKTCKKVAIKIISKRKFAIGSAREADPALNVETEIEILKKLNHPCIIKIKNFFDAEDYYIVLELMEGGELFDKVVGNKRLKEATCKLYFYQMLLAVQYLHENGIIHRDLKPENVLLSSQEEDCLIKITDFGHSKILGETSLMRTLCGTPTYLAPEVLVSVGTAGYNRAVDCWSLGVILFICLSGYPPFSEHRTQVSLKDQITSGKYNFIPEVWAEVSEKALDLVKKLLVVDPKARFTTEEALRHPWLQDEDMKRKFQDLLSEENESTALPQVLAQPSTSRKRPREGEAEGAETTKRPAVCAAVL
Chain of MAP kinase-activated protein kinase 2 (Homo sapiens) (P49137 whole entry, looked up): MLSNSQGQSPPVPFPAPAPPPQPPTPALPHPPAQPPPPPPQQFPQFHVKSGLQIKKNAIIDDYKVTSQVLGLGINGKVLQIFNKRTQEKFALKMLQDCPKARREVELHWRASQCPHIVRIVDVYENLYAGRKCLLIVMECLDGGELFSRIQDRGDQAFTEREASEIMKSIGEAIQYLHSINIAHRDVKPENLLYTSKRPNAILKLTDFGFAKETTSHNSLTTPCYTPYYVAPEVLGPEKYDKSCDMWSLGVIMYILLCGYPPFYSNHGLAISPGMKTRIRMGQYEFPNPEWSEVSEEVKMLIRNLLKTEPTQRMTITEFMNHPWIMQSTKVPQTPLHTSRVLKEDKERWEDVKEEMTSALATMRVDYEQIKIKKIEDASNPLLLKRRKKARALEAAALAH
Chain of Calcium/calmodulin-dependent protein kinase type II subunit alpha (Homo sapiens) (Q9UQM7 whole entry): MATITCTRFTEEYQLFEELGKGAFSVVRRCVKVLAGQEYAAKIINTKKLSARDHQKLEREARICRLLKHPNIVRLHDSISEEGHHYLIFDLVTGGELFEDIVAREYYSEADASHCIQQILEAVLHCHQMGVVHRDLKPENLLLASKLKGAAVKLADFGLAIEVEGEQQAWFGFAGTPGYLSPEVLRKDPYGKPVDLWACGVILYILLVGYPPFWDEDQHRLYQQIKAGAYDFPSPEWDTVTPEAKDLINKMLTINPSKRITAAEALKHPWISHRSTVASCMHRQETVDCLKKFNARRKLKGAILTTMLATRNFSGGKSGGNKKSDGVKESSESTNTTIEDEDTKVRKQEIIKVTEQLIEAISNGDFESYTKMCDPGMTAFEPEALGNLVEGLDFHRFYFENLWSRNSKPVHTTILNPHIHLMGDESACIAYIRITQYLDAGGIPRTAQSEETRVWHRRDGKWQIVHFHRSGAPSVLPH
Chain of Serine/threonine-protein kinase MARK1 (Homo sapiens) (Q9P0L2 whole entry, looked up): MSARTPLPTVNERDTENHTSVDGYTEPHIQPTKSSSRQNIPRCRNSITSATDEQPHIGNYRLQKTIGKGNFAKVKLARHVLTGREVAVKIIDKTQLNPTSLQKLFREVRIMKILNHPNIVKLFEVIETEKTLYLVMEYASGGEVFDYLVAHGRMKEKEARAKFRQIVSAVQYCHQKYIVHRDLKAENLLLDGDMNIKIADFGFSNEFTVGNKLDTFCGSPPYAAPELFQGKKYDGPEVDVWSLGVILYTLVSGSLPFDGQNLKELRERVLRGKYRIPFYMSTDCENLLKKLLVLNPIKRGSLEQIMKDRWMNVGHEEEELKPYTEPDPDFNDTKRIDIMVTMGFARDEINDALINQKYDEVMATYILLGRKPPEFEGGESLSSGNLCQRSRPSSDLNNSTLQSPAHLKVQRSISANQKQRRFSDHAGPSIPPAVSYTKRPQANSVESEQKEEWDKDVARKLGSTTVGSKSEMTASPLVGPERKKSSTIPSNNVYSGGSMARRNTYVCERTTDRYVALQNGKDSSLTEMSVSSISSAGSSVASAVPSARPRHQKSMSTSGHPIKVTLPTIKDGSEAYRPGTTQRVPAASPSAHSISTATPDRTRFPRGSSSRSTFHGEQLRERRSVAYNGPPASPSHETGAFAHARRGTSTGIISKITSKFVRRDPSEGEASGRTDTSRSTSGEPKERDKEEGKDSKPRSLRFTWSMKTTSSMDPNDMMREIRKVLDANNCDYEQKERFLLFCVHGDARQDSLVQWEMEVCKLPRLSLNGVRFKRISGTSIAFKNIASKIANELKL
Chain of MAP kinase-activated protein kinase 3 (Homo sapiens) (Q16644 whole entry, looked up): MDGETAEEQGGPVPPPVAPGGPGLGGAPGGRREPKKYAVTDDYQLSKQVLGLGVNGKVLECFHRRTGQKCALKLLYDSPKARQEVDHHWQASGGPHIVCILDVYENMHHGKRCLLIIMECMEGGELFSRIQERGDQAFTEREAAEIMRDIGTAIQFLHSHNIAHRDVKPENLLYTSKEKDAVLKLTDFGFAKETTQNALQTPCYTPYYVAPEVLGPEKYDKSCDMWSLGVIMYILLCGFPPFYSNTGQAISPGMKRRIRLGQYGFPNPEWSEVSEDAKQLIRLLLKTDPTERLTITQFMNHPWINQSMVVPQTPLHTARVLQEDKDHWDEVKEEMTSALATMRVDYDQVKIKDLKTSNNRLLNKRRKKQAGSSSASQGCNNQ
Chain of Death-associated protein kinase 1 (Homo sapiens) (P53355 whole entry, looked up): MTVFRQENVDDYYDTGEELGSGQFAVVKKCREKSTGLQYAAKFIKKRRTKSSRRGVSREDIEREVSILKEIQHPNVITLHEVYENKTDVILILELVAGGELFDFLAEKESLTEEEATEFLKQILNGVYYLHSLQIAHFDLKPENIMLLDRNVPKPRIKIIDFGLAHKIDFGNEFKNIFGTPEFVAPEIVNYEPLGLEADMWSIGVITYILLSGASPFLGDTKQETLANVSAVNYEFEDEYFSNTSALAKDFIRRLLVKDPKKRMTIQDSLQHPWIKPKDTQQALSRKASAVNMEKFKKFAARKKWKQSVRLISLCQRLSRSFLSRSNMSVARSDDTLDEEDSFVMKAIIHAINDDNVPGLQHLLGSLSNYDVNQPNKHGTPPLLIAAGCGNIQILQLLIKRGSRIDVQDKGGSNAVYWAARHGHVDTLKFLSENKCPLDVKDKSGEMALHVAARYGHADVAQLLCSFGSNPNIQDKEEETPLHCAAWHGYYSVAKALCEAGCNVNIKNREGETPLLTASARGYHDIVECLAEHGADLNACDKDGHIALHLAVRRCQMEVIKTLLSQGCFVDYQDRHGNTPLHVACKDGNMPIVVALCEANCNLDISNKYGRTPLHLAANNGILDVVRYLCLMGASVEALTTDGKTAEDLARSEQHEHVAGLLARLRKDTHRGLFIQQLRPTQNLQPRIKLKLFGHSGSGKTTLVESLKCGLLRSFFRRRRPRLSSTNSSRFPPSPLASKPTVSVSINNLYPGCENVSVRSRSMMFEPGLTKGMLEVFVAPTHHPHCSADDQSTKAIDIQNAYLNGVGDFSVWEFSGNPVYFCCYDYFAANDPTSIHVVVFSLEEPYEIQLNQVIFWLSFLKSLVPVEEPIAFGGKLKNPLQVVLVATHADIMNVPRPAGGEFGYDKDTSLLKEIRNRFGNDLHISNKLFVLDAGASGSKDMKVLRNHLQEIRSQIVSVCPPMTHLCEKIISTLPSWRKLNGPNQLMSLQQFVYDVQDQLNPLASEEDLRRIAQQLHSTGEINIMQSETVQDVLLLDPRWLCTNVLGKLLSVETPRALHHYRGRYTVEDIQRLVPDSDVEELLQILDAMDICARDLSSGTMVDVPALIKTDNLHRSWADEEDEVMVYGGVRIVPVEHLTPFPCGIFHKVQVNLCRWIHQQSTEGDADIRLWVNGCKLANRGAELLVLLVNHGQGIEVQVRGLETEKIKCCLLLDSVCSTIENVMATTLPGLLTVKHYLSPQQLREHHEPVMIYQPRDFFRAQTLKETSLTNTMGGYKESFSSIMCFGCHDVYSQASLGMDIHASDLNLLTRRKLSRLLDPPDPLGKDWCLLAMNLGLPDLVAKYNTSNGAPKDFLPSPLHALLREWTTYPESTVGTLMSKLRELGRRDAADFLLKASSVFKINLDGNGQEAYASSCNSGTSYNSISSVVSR

| SMILES | inhibition [1] [%] | inhibition [2] [%] | inhibition [3] [%] | inhibition [4] [%] | inhibition [5] [%] | inhibition [6] [%] | inhibition [7] [%] | inhibition [8] [%] | inhibition [9] [%] | inhibition [10] [%] | inhibition [11] [%] | inhibition [12] [%] | inhibition [13] [%] | inhibition [14] [%] | inhibition [15] [%] | inhibition [16] [%] | inhibition [17] [%] | inhibition [18] [%] | inhibition [19] [%] | inhibition [20] [%] |
| --- | --- | --- | --- | --- | --- | --- | --- | --- | --- | --- | --- | --- | --- | --- | --- | --- | --- | --- | --- | --- |
| Clc1ccc(-c2nn3ncccc3c2-c2ccnc(Nc3ccccc3)n2)cc1 | 0.86 | 1.7 | 1.08 | 4.89 | -0.99 | -0.54 | -0.93 | 0.52 | 1.08 | 0.42 | -0.24 | 1.9 | 6.65 | 0.42 | -0.09 | 22.4 | 32.1 | 1.31 | 0.37 | -2.23 |
| CC1=C(C(=O)Nc2cc(Cl)c3[nH]ncc3c2)C(c2ccc(C(F)(F)F)cc2)CC(=O)N1 (stereo not given) | 1.21 | 1.82 | 4.42 | -0.37 | 0.15 | 8.32 | 11.4 | 6.46 | 7.48 | 9.05 | 10 | 3.55 | 2.36 | 4.51 | 4.3 | 9.27 | 9.12 | 3.77 | 6.87 | 3.36 |
| CCn1c(-c2nonc2N)nc2c(C#CC(C)(C)O)ncc(OC3CCNCC3)c21 | 5.73 | 4.43 | 8.15 | 1.96 | 6.84 | 2 | 4.29 | 2.65 | 7.53 | 4.3 | 5.68 | 0.06 | 3.29 | 1.3 | 3.78 | 3.98 | 4.41 | 20.8 | 74.1 | 21.2 |
| CCN(CC)S(=O)(=O)c1ccc(OC)c(Nc2ncc(-c3ccccc3)o2)c1 | 6.08 | 2.08 | 8.27 | -0.4 | -1.66 | 1.49 | 2.79 | -0.98 | 2.66 | 4 | 4.29 | 2.03 | 3.38 | 2.65 | 1.48 | 1.95 | -0.47 | 1.44 | 2.58 | -0.45 |
| Nc1nc(-c2cccc(Cl)c2)c(-c2ccc3ncccc3n2)s1 | 2.48 | 2.83 | 3.46 | -2.8 | -4.36 | 9.85 | 12.6 | 10.1 | 12.7 | 12 | 15.4 | 1.69 | 1.16 | 4.89 | 6.05 | 13.6 | 23.9 | 5.51 | 4.17 | 2.28 |
| COc1ccc(-c2cc(-c3c[nH]nc3-c3ccccn3)ccn2)cc1 | 6.7 | 3.82 | 3.97 | -2.15 | -3.38 | 3.08 | 6.57 | 3.42 | 4.49 | 5.21 | 6.22 | 2.08 | 0.82 | 2.82 | 2.73 | 6.42 | 14 | 5.2 | 7.25 | 5.15 |
| N#Cc1c(NC(=O)CN2CCOCC2)sc2c1CCCC2 | 4.63 | 3.07 | 5.65 | -1.76 | -1.41 | 1.74 | 5.06 | 1.85 | 4.14 | 5.34 | 5.97 | 2.25 | 1.22 | 2.32 | 2 | 3.68 | 5.44 | 4.32 | 6.04 | 4.14 |
| CNC(=O)c1cncc(/C=C/c2ccccc2Cl)c1 | 1.63 | -0.13 | -0.98 | -3.66 | -4.17 | 1.43 | 3.35 | -0.6 | 1.77 | 2.15 | 1.77 | 0.59 | -3.35 | 0.55 | 1.05 | 0.66 | -0.89 | 1.46 | 5.24 | 1.01 |
| COC(=O)c1sc(-n2cnc3cc(OC)c(OC)cc32)cc1OCc1ccccc1C(F)(F)F | 5.27 | 4.25 | 11.3 | 1.9 | 11.2 | 1.72 | 2.67 | 3.73 | 4.65 | 0.08 | 1.94 | 2.16 | 0.62 | 1.81 | 1.73 | 4.86 | 5.46 | 2.71 | 6.82 | 2.38 |
| Fc1ccc(-c2cc(-c3c[nH]nc3-c3ccccn3)ccn2)cc1 | 2.33 | 2.86 | 4.06 | -2.35 | -4.94 | 1.21 | -0.75 | 4.88 | 5.9 | 0.73 | 3.05 | 1.09 | -1.86 | 2.53 | 2.72 | 7.67 | 18.4 | 4.11 | 3.39 | 2.52 |
| Fc1ccc(-c2nn3ccccc3c2-c2ccncc2)cc1 | 0.25 | 0.43 | 2.99 | 1.16 | 1.98 | 0.22 | -0.04 | -0.38 | 0.19 | 0.72 | 0.99 | 1.01 | -2.66 | 0.22 | 0 | 14.4 | 28.4 | 1.76 | 2.2 | 1 |
